# Assay results as given in article PMC7862700, “An all-to-all approach to the identification of sequence-specific readers for epigenetic DNA modifications on cytosine”.
# Target: T1, FEV (Homo sapiens, UniProt Q99581 1-238)
# T1 sequence: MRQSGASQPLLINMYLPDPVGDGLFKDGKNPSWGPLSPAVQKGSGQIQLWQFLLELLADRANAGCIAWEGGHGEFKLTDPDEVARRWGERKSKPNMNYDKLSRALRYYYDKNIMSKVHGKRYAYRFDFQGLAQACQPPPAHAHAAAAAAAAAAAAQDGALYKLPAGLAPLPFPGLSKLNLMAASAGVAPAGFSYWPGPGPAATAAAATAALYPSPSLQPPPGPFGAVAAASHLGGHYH
# Experiment: DAPPL (digital affinity profiling via proximity ligation, sequencing); 10 mM Tris-HCl pH 7.5, 50 mM NaCl, 1 mM DTT, 4% glycerol, room temperature, 30 min; GST-TFs on glutathione beads, 16-mer random dsDNA library, 0.1% formaldehyde crosslink after washing; high values mean tight binding
# Settings: protein: recombinant; tags: N-terminal GST; dsDNA, one strand shown
# Summary of the method: (§1)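 Pools were built from human transcription factors expressed in yeast as GST fusions, captured on glutathione beads and DNA-barcoded, along with a tag-only sample. Incubation with 200 nmole of a 16-mer random double-stranded DNA library lasted 30 min at room temperature in Tris/NaCl/DTT/glycerol buffer, and was followed by washing, 0.1% formaldehyde crosslinking, proximity ligation, PCR amplification and Illumina NextSeq500 sequencing. Binding signal is the quotient of each hexamer's read frequency for a factor and its frequency for the tag-only sample.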
row,Sequence,binding signal
1,TCCATG,"1.11 fold enrichment (6-mer frequency, TF over GST control)"
2,CTTAGT,"1.13 fold enrichment (6-mer frequency, TF over GST control)"
3,TACTTT,"1.33 fold enrichment (6-mer frequency, TF over GST control)"
4,CCCTAC,"1.46 fold enrichment (6-mer frequency, TF over GST control)"
5,TTCTAT,"1.4 fold enrichment (6-mer frequency, TF over GST control)"
6,TCAAAC,"1.21 fold enrichment (6-mer frequency, TF over GST control)"
7,ATATAA,"1.15 fold enrichment (6-mer frequency, TF over GST control)"
8,TCCCGG,"2.09 fold enrichment (6-mer frequency, TF over GST control)"
9,CTTAAC,"1.27 fold enrichment (6-mer frequency, TF over GST control)"
10,TTACAC,"1.24 fold enrichment (6-mer frequency, TF over GST control)"
11,AGTGCT,"1.4 fold enrichment (6-mer frequency, TF over GST control)"
12,TCGACT,"1.42 fold enrichment (6-mer frequency, TF over GST control)"
13,GCTATT,"1.29 fold enrichment (6-mer frequency, TF over GST control)"
14,TGTCTT,"1.27 fold enrichment (6-mer frequency, TF over GST control)"
15,GCCTTA,"1.11 fold enrichment (6-mer frequency, TF over GST control)"
16,GCTCCT,"1.46 fold enrichment (6-mer frequency, TF over GST control)"
17,TCTACT,"1.39 fold enrichment (6-mer frequency, TF over GST control)"
18,ATTTTT,"1.15 fold enrichment (6-mer frequency, TF over GST control)"
19,TCTTAC,"1.23 fold enrichment (6-mer frequency, TF over GST control)"
20,ATTTGA,"1.17 fold enrichment (6-mer frequency, TF over GST control)"

row,Sequence,binding signal
1,TATCCA,"1.29 fold enrichment (6-mer frequency, TF over GST control)"
2,CTGTTA,"1.25 fold enrichment (6-mer frequency, TF over GST control)"
3,AATGCC,"1.23 fold enrichment (6-mer frequency, TF over GST control)"
4,CGAATA,"1.16 fold enrichment (6-mer frequency, TF over GST control)"
5,GATTCC,"1.09 fold enrichment (6-mer frequency, TF over GST control)"
6,GAACTC,"1.28 fold enrichment (6-mer frequency, TF over GST control)"
7,TTCACG,"1.28 fold enrichment (6-mer frequency, TF over GST control)"
8,TTCAAT,"1.31 fold enrichment (6-mer frequency, TF over GST control)"
9,TTCTCT,"1.22 fold enrichment (6-mer frequency, TF over GST control)"
10,TCTCGT,"1.21 fold enrichment (6-mer frequency, TF over GST control)"
11,ACAATT,"1.27 fold enrichment (6-mer frequency, TF over GST control)"
12,AACTGG,"1.12 fold enrichment (6-mer frequency, TF over GST control)"
13,ATCCTT,"1.64 fold enrichment (6-mer frequency, TF over GST control)"
14,GCGCTT,"1.37 fold enrichment (6-mer frequency, TF over GST control)"
15,TATGTT,"1.17 fold enrichment (6-mer frequency, TF over GST control)"
16,GACTCT,"1.32 fold enrichment (6-mer frequency, TF over GST control)"
17,TAATGC,"1.17 fold enrichment (6-mer frequency, TF over GST control)"
18,CCTTAG,"1.28 fold enrichment (6-mer frequency, TF over GST control)"
19,CTGACT,"1.32 fold enrichment (6-mer frequency, TF over GST control)"
20,AACTAC,"1.35 fold enrichment (6-mer frequency, TF over GST control)"

# Target: ETV5 (Homo sapiens, UniProt P41161 1-510)
# Sequence (P41161 whole entry): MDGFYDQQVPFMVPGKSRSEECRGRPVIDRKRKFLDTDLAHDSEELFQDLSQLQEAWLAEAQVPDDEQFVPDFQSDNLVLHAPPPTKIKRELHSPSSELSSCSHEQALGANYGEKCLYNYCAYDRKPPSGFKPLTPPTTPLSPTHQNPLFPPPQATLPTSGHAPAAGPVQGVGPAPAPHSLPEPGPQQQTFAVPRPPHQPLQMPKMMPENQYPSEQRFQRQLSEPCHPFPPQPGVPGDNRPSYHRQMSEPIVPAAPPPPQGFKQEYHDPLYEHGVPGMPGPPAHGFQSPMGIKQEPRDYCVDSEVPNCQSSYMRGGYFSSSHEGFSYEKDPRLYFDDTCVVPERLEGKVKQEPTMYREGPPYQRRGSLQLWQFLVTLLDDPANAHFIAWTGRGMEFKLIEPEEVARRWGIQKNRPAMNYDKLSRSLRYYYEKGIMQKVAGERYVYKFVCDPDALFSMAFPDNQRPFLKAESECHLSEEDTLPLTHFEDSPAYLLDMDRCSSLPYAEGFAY
# Experiment: as above
# Settings: protein: recombinant; tags: N-terminal GST; dsDNA, one strand shown
# Summary of the method: as §1
row,Sequence,binding signal
1,TCCATG,"1.2 fold enrichment (6-mer frequency, TF over GST control)"
2,CTTAGT,"1.3 fold enrichment (6-mer frequency, TF over GST control)"
3,TACTTT,"1.38 fold enrichment (6-mer frequency, TF over GST control)"
4,CCCTAC,"1.43 fold enrichment (6-mer frequency, TF over GST control)"
5,TTCTAT,"1.43 fold enrichment (6-mer frequency, TF over GST control)"
6,TCAAAC,"1.17 fold enrichment (6-mer frequency, TF over GST control)"
7,ATATAA,"1.15 fold enrichment (6-mer frequency, TF over GST control)"
8,TCCCGG,"2.27 fold enrichment (6-mer frequency, TF over GST control)"
9,CTTAAC,"1.26 fold enrichment (6-mer frequency, TF over GST control)"
10,TTACAC,"1.23 fold enrichment (6-mer frequency, TF over GST control)"
11,AGTGCT,"1.4 fold enrichment (6-mer frequency, TF over GST control)"
12,TCGACT,"1.35 fold enrichment (6-mer frequency, TF over GST control)"
13,GCTATT,"1.3 fold enrichment (6-mer frequency, TF over GST control)"
14,TGTCTT,"1.24 fold enrichment (6-mer frequency, TF over GST control)"
15,GCCTTA,"1.13 fold enrichment (6-mer frequency, TF over GST control)"
16,GCTCCT,"1.4 fold enrichment (6-mer frequency, TF over GST control)"
17,TCTACT,"1.39 fold enrichment (6-mer frequency, TF over GST control)"
18,ATTTTT,"1.21 fold enrichment (6-mer frequency, TF over GST control)"
19,TCTTAC,"1.28 fold enrichment (6-mer frequency, TF over GST control)"
20,ATTTGA,"1.16 fold enrichment (6-mer frequency, TF over GST control)"

row,Sequence,binding signal
1,TATCCA,"1.27 fold enrichment (6-mer frequency, TF over GST control)"
2,CTGTTA,"1.2 fold enrichment (6-mer frequency, TF over GST control)"
3,AATGCC,"1.2 fold enrichment (6-mer frequency, TF over GST control)"
4,CGAATA,"1.07 fold enrichment (6-mer frequency, TF over GST control)"
5,GATTCC,"1.21 fold enrichment (6-mer frequency, TF over GST control)"
6,GAACTC,"1.29 fold enrichment (6-mer frequency, TF over GST control)"
7,TTCACG,"1.34 fold enrichment (6-mer frequency, TF over GST control)"
8,TTCAAT,"1.32 fold enrichment (6-mer frequency, TF over GST control)"
9,TTCTCT,"1.24 fold enrichment (6-mer frequency, TF over GST control)"
10,TCTCGT,"1.1 fold enrichment (6-mer frequency, TF over GST control)"
11,ACAATT,"1.33 fold enrichment (6-mer frequency, TF over GST control)"
12,AACTGG,"1.21 fold enrichment (6-mer frequency, TF over GST control)"
13,ATCCTT,"1.67 fold enrichment (6-mer frequency, TF over GST control)"
14,GCGCTT,"1.29 fold enrichment (6-mer frequency, TF over GST control)"
15,TATGTT,"1.15 fold enrichment (6-mer frequency, TF over GST control)"
16,GACTCT,"1.26 fold enrichment (6-mer frequency, TF over GST control)"
17,TAATGC,"1.16 fold enrichment (6-mer frequency, TF over GST control)"
18,CCTTAG,"1.18 fold enrichment (6-mer frequency, TF over GST control)"
19,CTGACT,"1.23 fold enrichment (6-mer frequency, TF over GST control)"
20,AACTAC,"1.38 fold enrichment (6-mer frequency, TF over GST control)"

# Target: HSF1 (Homo sapiens, UniProt Q00613 1-529)
# Sequence (Q00613 whole entry): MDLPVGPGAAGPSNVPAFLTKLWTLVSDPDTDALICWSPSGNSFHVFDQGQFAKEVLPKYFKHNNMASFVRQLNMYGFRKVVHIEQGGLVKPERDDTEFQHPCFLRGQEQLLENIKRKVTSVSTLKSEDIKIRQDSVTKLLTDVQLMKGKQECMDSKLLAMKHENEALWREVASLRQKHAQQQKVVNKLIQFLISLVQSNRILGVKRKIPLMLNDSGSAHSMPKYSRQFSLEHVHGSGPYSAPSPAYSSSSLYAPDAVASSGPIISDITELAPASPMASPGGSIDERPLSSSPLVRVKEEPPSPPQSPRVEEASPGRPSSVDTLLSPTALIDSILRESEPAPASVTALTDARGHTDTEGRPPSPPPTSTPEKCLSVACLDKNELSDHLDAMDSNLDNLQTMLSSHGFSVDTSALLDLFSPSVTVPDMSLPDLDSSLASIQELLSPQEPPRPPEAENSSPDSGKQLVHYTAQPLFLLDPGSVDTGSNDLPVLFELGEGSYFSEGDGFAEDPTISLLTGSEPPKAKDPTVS
# Experiment: as above
# Settings: protein: recombinant; tags: N-terminal GST; chain copies: 3; dsDNA, one strand shown
# Summary of the method: as §1
row,Sequence,binding signal
1,TCCATG,"1.1 fold enrichment (6-mer frequency, TF over GST control)"
2,CTTAGT,"1.49 fold enrichment (6-mer frequency, TF over GST control)"
3,TACTTT,"1.44 fold enrichment (6-mer frequency, TF over GST control)"
4,CCCTAC,"1.13 fold enrichment (6-mer frequency, TF over GST control)"
5,TTCTAT,"2.05 fold enrichment (6-mer frequency, TF over GST control)"
6,TCAAAC,"1.03 fold enrichment (6-mer frequency, TF over GST control)"
7,ATATAA,"1.34 fold enrichment (6-mer frequency, TF over GST control)"
8,TCCCGG,"1.37 fold enrichment (6-mer frequency, TF over GST control)"
9,CTTAAC,"1.72 fold enrichment (6-mer frequency, TF over GST control)"
10,TTACAC,"1.35 fold enrichment (6-mer frequency, TF over GST control)"
11,AGTGCT,"1.15 fold enrichment (6-mer frequency, TF over GST control)"
12,TCGACT,"1.57 fold enrichment (6-mer frequency, TF over GST control)"
13,GCTATT,"1.22 fold enrichment (6-mer frequency, TF over GST control)"
14,TGTCTT,"1.13 fold enrichment (6-mer frequency, TF over GST control)"
15,GCCTTA,"1.3 fold enrichment (6-mer frequency, TF over GST control)"
16,GCTCCT,"1.29 fold enrichment (6-mer frequency, TF over GST control)"
17,TCTACT,"1.51 fold enrichment (6-mer frequency, TF over GST control)"
18,ATTTTT,"1.31 fold enrichment (6-mer frequency, TF over GST control)"
19,TCTTAC,"1.23 fold enrichment (6-mer frequency, TF over GST control)"
20,ATTTGA,"1.21 fold enrichment (6-mer frequency, TF over GST control)"

row,Sequence,binding signal
1,TATCCA,"1.49 fold enrichment (6-mer frequency, TF over GST control)"
2,CTGTTA,"1.16 fold enrichment (6-mer frequency, TF over GST control)"
3,AATGCC,"1.07 fold enrichment (6-mer frequency, TF over GST control)"
4,CGAATA,"1.87 fold enrichment (6-mer frequency, TF over GST control)"
5,GATTCC,"1.34 fold enrichment (6-mer frequency, TF over GST control)"
6,GAACTC,"1.25 fold enrichment (6-mer frequency, TF over GST control)"
7,TTCACG,"1.51 fold enrichment (6-mer frequency, TF over GST control)"
8,TTCAAT,"1.27 fold enrichment (6-mer frequency, TF over GST control)"
9,TTCTCT,"1.84 fold enrichment (6-mer frequency, TF over GST control)"
10,TCTCGT,"2.01 fold enrichment (6-mer frequency, TF over GST control)"
11,ACAATT,"1.18 fold enrichment (6-mer frequency, TF over GST control)"
12,AACTGG,"1.25 fold enrichment (6-mer frequency, TF over GST control)"
13,ATCCTT,"1.98 fold enrichment (6-mer frequency, TF over GST control)"
14,GCGCTT,"1.16 fold enrichment (6-mer frequency, TF over GST control)"
15,TATGTT,"1.21 fold enrichment (6-mer frequency, TF over GST control)"
16,GACTCT,"1.26 fold enrichment (6-mer frequency, TF over GST control)"
17,TAATGC,"1.63 fold enrichment (6-mer frequency, TF over GST control)"
18,CCTTAG,"1.2 fold enrichment (6-mer frequency, TF over GST control)"
19,CTGACT,"1.05 fold enrichment (6-mer frequency, TF over GST control)"
20,AACTAC,"1.22 fold enrichment (6-mer frequency, TF over GST control)"
